From PubChem BioAssay
Hits are enriched below; roughly 10% of the tested compounds scored in any of these assays.
Luciferase inh: Firefly luciferase inhibition profiling of diverse chemical library using quantitative high-throughput screening. Luciferin 4-monooxygenase (Photinus pyralis), P08659. purified P. pyralis luciferase, luminescence, biochemical. Potency, µM (titrated, usually from 115 µM), usual class: inhibitors. actives 2.5% (n = 76,000). AID 1347043, 2019; note: nearly all actives have a fitted effect of over 65% in size
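Biochemical qHTS: compound (6-point titration) added to 10uM D-luciferin plus 10uM ATP in Tris acetate pH 7.5 buffer with Mg, Tween-20 and BSA, then purified enzyme at 10nM; light output imaged.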
NIH3T3 tox: Cytotoxic Profiling in NIH 3T3 Cell Line of Diverse Libraries Using Quantitative High-Throughput Screening; NIH 3T3 viability, CellTiter-Glo ATP luminescence, 48-72 h; Potency, µM (series often up to 96.7 µM), usual class: inhibitors; actives 4.3% (n = 94,000); note: nearly all actives have a fitted effect of over 55% in size
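Cells were seeded at 400 per well, treated with pin-transferred compound, and kept 48 or 72 hr at 37 °C before CellTiter-Glo addition and luminescence imaging of cellular ATP.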
GPT2 inh: Primary qHTS assay for inhibitors of Glutamate pyruvate transaminase 2 (GPT2). Alanine aminotransferase 2 (Homo sapiens), Q8TD30. Potency, µM (series often up to 57.7 µM), actives largely listed as inhibitors. AID 1671188, 2021. actives 0.25% (n = 100,000). Recombinant GPT2, coupled pyruvate oxidase/HRP Amplex Red fluorescence; note: nearly all actives have a fitted effect of over 60% in size
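GPT2 10ng/uL, a-KG 250uM, L-Ala 2mM, HEPES pH7.5 + 0.0001% Tween; 30 min RT. Then Amplex mix (PO/HRP/ThPP), 30 min RT dark, fluorescence. AOA 50uM used as positive control.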
HEK cytotox: Cytotoxic Profiling in HEK 293 Cell Line of Diverse Libraries Using Quantitative High-Throughput Screening; HEK 293 viability, ATP luminescence (CellTiter-Glo), 48-72 h; Potency, µM (series often up to 115 µM), hits mostly inhibitors; actives 6.6% (n = 94,000); note: nearly all actives have a fitted effect of over 60% in size
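HEK 293 cells at 250 cells/well were exposed to compounds by pintool transfer for 48 or 72 hr at 37 degree Celsius, 5% CO2. Viability was read as ATP-coupled luminescence with CellTiter-Glo after 10 min at room temperature.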
NPR1 antag: Natriuretic polypeptide receptor (hNpr1) antagonism - Primary qHTS; Atrial natriuretic peptide receptor 1 (Homo sapiens), P16066; HEK293 hNpr1 GloSensor cGMP, ANP-stimulated luminescence; Potency, µM (titrated, usually from 46.3 µM), most hits filed as inhibitors; actives 1.6% (n = 76,000); calls by dose curve; note: nearly all actives have a fitted effect of over 60% in size
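Compound pre-incubated 30 min at room temperature on GloSensor-loaded HEK293 cells stably carrying hNpr1 and the pGS-40F cGMP biosensor. Stimulation uses hNppA at 0.1 nM final; luminescence is taken at baseline and 20 min post-agonist.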
NPR1 antag cnf: Natriuretic polypeptide receptor (hNpr1) antagonism - Confirmation; shares compounds with NPR1 antag; HEK293 hNpr1 cGMP GloSensor luminescence, ANP-stimulated; Potency, µM (highest dose often 57.6 µM), actives largely listed as inhibitors; actives 76% (n = 1,400); calls by dose curve; note: nearly all actives have a fitted effect of over 70% in size
Npr2 selectivity: Natriuretic polypeptide receptor (hNpr2) antagonism - Subtype selectivity assay. AID 1347046, 2019. shares compounds with NPR1 antag. Potency, µM (doses to about 57.6 µM), hits mostly inhibitors. actives 67% (n = 1,400). HEK293 hNpr2 GloSensor cGMP luminescence, CNP-stimulated; calls by dose curve; note: nearly all actives have a fitted effect of over 70% in size
Target sequence (P20594 whole entry, looked up): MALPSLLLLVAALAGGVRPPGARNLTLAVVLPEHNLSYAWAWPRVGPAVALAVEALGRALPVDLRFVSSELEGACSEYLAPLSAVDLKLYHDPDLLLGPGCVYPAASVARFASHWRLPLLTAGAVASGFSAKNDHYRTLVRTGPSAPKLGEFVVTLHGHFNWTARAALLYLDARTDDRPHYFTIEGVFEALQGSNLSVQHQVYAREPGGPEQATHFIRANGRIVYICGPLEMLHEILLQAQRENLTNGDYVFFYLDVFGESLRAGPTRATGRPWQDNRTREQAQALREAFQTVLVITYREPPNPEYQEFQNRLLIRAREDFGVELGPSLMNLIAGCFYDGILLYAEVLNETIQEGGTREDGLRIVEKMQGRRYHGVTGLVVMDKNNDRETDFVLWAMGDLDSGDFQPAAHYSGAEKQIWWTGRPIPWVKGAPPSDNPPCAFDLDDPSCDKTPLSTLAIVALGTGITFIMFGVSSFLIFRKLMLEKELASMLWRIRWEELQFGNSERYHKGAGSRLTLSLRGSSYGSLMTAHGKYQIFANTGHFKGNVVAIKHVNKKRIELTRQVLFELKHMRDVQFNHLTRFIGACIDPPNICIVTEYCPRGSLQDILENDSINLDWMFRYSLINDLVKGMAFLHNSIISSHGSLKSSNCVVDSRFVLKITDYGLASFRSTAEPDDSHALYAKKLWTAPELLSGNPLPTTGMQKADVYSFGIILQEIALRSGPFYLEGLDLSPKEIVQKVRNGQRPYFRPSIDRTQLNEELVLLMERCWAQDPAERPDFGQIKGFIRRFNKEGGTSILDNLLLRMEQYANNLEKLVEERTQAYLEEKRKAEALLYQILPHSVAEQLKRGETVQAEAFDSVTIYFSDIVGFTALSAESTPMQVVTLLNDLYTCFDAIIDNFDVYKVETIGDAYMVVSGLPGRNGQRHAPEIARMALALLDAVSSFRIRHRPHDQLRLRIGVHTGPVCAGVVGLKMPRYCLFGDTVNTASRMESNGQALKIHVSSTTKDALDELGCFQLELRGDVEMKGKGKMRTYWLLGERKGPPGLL
FLuc inh counter: Natriuretic polypeptide receptor (hNpr1) antagonism - Confirmation firefly luciferase (FLuc) inhibition counterscreen. shares compounds with NPR1 antag. purified FLuc enzyme, luminescence, Km substrate. Potency, µM (doses to about 57.6 µM), hits mostly inhibitors. actives 0.7% (n = 1,400)
GloSensor ctrl: Natriuretic polypeptide receptor (hNpr1) antagonism - Counterscreen GloSensor control cell line; shares compounds with NPR1 antag; HEK293 GloSensor cGMP, SNP-stimulated, luminescence; Potency, µM (top dose mostly 57.6 µM), usual class: inhibitors; actives 69% (n = 1,400); AID 1347051, 2019; calls by dose curve; note: nearly all actives have a fitted effect of over 70% in size
Hits are given with their value; 0 = inactive; ? = inconclusive; - = no result shown; ! = repeats disagree; [ ] = another dose, or the depositor's remark. Unless noted, calls come from the whole dose curve; as a rule, active = well fitted curve in the direction sought with a large enough effect; inconclusive = small, poorly fitted or top-dose-only effect, or another doubt; inactive = no such curve, though single readings can be large; an effect the other way counts as inactive or inconclusive.

SMILES	Luciferase inh	NIH3T3 tox	GPT2 inh	HEK cytotox	NPR1 antag	NPR1 antag cnf	Npr2 selectivity	FLuc inh counter	GloSensor ctrl
CNC(=O)N1CCCC(c2nc(CCOCC3CCCC3)no2)C1 (stereo unspecified)	0	0	0	?	?	?	?	0	?
Cc1cc(=O)n(CC(=O)Nc2ccc(Br)cc2F)c(N2CCc3ccccc3C2)n1	0	?	0	?	?	0	?	0	0
Cc1cccc2nc(C(=O)N3CCCC(c4[nH]ncc4-c4ccccc4)C3)cn12 (stereo unspecified)	0	?	0[11.5 µM]	?	?	?	?	0	0
COc1ccc(OCC(=O)N2CCC(Cc3nc(-c4ccc(OC)cc4)no3)CC2)cc1	0	14.1µM	?	12.6µM	10µM	10.9µM	13.7µM	0	12.2µM
CCOC(=O)CN1C(=O)CCN(C(=O)c2ccc(F)cc2)CC(OC)c2ccccc21 (stereo unspecified)	-	0	0	?	-	-	-	-	-
COc1ccc(-c2noc(CC3CCN(C(=O)c4ccc(OC)cc4OC)CC3)n2)cc1	0	?	0	?	2.82µM	3.06µM	4.85µM	0	3.06µM
CC(=O)Nc1ccc(CN2CCC3(CC2)CC(=O)c2ccccc2O3)cc1	0	?	0	0	0	-	-	-	-
O=C(Nc1ccc(Oc2ccccc2)cc1)O[C@@H]1CO[C@H]2[C@@H]1OC[C@@H]2NS(=O)(=O)c1ccc2ccccc2c1	0	?	0	?	?	17.2µM	15.3µM	0	10.9µM
O=[S+]([O-])(Nc1cc(-c2ccccn2)nn1-c1ccccc1)c1ccccc1	-	?	0	0	-	-	-	-	-
COc1ccc(-c2noc(CC3CCN(C(=O)c4ccccc4OC)CC3)n2)cc1	0	?	0	?	10µM	13.7µM	13.7µM	0	12.2µM
Nc1ncccc1CN1CCC2(CC1)COCCN2C(=O)OCc1ccccc1	0	?	0	?	7.94µM	11.1µM	11.1µM	0	11.1µM
O[C@H]1CC[C@@H](Cc2cc(-c3ccc(F)cc3)on2)O[C@@H]1CNC1CCCCC1	0	39.8µM	0	?	?	?	?	0	0
COc1ccc(-c2cc(C[C@@H]3CC[C@H](O)[C@@H](CNCc4ccccc4OC)O3)no2)cc1	?	56.2µM	0	31.6µM	28.2µM	31.4µM	35.3µM	?	?
O=C(CC(c1ccc(F)cc1)c1cn(Cc2ccccc2)c2ccc([N+](=O)[O-])cc12)N1CCOCC1 (stereo unspecified)	0	?	0	?	10µM	24µM	24µM	0	19µM
O=C(NC1CCCCC1)c1ccc2nnc(-c3ccc(OC(F)(F)F)cc3)n2c1	-	?	0	?	-	-	-	-	-
CCOc1ccc(C(=O)NC2CCN(c3cc(-c4ccc(Cl)cc4)[nH]n3)C2)cc1 (stereo unspecified)	0	?	0	?	0	-	-	-	-
O=C(c1cccc(Cl)c1)N1CCN(C(=O)c2nnn3c2COC(c2ccc(F)cc2)C3)CC1 (stereo unspecified)	0	?	0	?	13µM	24µM	24µM	0	24µM
CC(C)CNC(=O)N1CCC(CC2CC2)(NS(C)(=O)=O)CC1	-	0	0	0	-	-	-	-	-
Fc1ccccc1Nc1cnc2ccc(-n3ccnc3)nn12	0	?	0	?	0	-	-	-	-
CC(C)c1ccc(NC(=O)c2cc3n(n2)CC(c2ccc(Cl)cc2)OC3)cc1 (stereo unspecified)	0	0	0	?	10µM	13.7µM	?	0	10.9µM
O=C(N[C@H]1CCN2C(=O)c3cc(-c4ccc(F)cc4F)ccc3NC(=O)[C@H]12)c1cccs1	0	?	0	?	0	?	?	?	0
CS(=O)(=O)c1ccc(CN2CC[C@@H](c3ccc4ccccc4c3)[C@H](O)C2)cc1	0	?	0	39.8µM	?	?	?	0	24.3µM
Cc1cc(=O)n(CC(=O)Nc2ccc(C)c(F)c2)c(N2CCc3ccccc3C2)n1	0	?	0	8.91µM	15.8µM	0	0	0	0
COc1ccc(CN2CCc3oc(C)c(C(=O)NC4CCN(C)CC4)c3C2)cc1	0	0	0	?	0	-	-	-	-
COCCn1c(=O)c(C(=O)N2CCN(C(=O)C3CCCC3)CC2)nc2cccnc21	-	0	0	0	-	-	-	-	-
SMILES	Luciferase inh	NIH3T3 tox	GPT2 inh	HEK cytotox	NPR1 antag	NPR1 antag cnf	Npr2 selectivity	FLuc inh counter	GloSensor ctrl
c1nc(-c2cc(NC3CCNCC3)nc3[nH]ccc23)c2sccc2n1	0	?	0	?	0	-	-	-	-
CC(C)c1noc(-c2cn(C3CCN(C(=O)c4cccc(Br)c4)C3)nn2)n1 (stereo unspecified)	0	0	0	?	11µM	19µM	22µM	0	22µM
O=C(NCCCc1ccccc1)C1CCCN1C(=O)c1cccc(-c2ccccn2)c1 (stereo unspecified)	-	0	0	0	-	-	-	-	-
COc1ccc(C(=O)N2CCC(Cc3nc(-c4ccc(F)cc4)no3)CC2)cc1F	0	?	?	?	1.12µM	1.09µM	1.72µM	0	1.09µM
Cc1ccc(NC(=O)N2C[C@@H](Oc3cccnc3)C[C@H]2C(=O)N2CCCC2)cc1C	0	?	0	0	0	-	-	-	-
O=C(c1ccoc1)N1CCC(OCCOc2ccccc2)CC1	-	0	0	0	-	-	-	-	-
CN(Cc1ccc(F)cc1)C(=O)Cc1ccccn1	0	0	0	0	0	-	-	-	-
O=C(Cc1ccc(F)cc1)N1CCN(C(=O)c2nnn3c2COC(c2ccc(Cl)cc2)C3)CC1 (stereo unspecified)	0	0	0	?	12.6µM	24.3µM	?	0	21.7µM
CCC1Oc2ccc(NC(=O)COC)cc2CN(Cc2ccc(Cl)cc2)C1=O (stereo unspecified)	0	?	0	?	0	-	-	-	-
COc1ncccc1-c1cc(C(=O)NCCN(C)C)c2c(c1)ncn2C	-	-	-	-	-	0	0	0	0
O=C(Nc1ccc(Oc2ccccc2)cc1)O[C@@H]1CO[C@H]2[C@@H]1OC[C@@H]2NC(=O)c1cnccn1	0	0	0	?	0	-	-	-	-
